The record followed here is PubChem BioAssay.

Each structure is given as a SMILES string. A number with no mark means an inactive call. For part of these data: Potency and affinity values are given separately. Active and inactive are the calls of the source. Unless noted, the rule behind the calls is not given here.

The nature of test [1]: antimalarial activity against Dd2 strain (AID 2302;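 active = growth inhibition above 50% at the single 2 µM test dose, taken to imply half-maximal potency below 2 µM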;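 note: 0% = DMSO untreated growth and 100% = chloroquine plus artemisinin killed control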). The settings on record: P. falciparum Dd2 in RBCs, LDH growth readout, 72 h; at 2 µM; active compounds read high.
Test [2] is described as follows: human hepatoma cell viability loss – ATP luminescence, cytotoxicity control for P. falciparum antimalarial project, primary screen (AID 2303;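 active = inhibition above 50%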;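 note: 0% = DMSO wells and 100% = digitonin-killed cells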). The following applies: HepG2 viability, 24-48 h, at 10 µM, active compounds read high.
In test [3] the target is L-lactate dehydrogenase (Plasmodium falciparum (isolate CDC / Honduras)) (UniProt Q27743). Nature of the test: PfLDH activity inhibition – cell lysate, 3D7 strain, counter-screen for P. falciparum growth inhibition project (AID 2304).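 Note: 0% = vehicle and 100% = reference inhibitor.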 The settings on record: P. falciparum 3D7 crude extract, LDH APAD/NBT absorbance; at 2 µM; active compounds read high.
The nature of test [4]: inhibition of 3D7 malaria parasite growth – strain 3D7 (AID 2306).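 Note: 0% = DMSO wells and 100% = chloroquine plus artemisinin control wells.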 The settings on record: P. falciparum 3D7 erythrocytic growth, LDH absorbance, 72 h; at 2 µM; active compounds read high.
In test [5] the target is Calcium-dependent protein kinase 1 (Plasmodium falciparum (isolate 3D7)) (UniProt P62344). Briefly: PfCDPK1 kinase inhibitors, biochemical, TCAMS library (AID 1159585; cut-off not given, nearly all actives have IC50 up to about 0.98 µM;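 note: inhibitors leave more ATP so luminescence rises with inhibition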). The following applies: recombinant PfCDPK1, Kinase-Glo ATP depletion luminescence.
Test [6] addresses Plasmodium falciparum protein kinase 6 (PK6, PF3D7_1337100) (UniProt Q8IDW1). Briefly: PfPK6 kinase inhibitors, biochemical, TCAMS library (AID 1159586). The settings on record: recombinant PfPK6, Kinase-Glo ATP depletion luminescence. Background: In Kinase-Glo more light means more ATP remaining.
Test [7] addresses Protein kinase 7 (PK7), Plasmodium falciparum 3D7 (PF3D7_0213400) (UniProt Q7YTF7). Nature of the test: inhibition of Plasmodium PK7 catalytic activity – biochemical, TCAMS antimalarial set, Kinase-Glo luminescence (AID 1159587). The settings on record: recombinant PfPK7, Kinase-Glo ATP depletion luminescence.
The target in test [8] is Calcium-dependent protein kinase 4 (Plasmodium falciparum (isolate 3D7)) (UniProt Q8IBS5). Briefly: PfCDPK4 kinase inhibitors, biochemical, TCAMS library (AID 1159588; cut-off not given, nearly all actives have IC50 up to about 0.91 µM). The settings on record: recombinant PfCDPK4, Kinase-Glo ATP depletion luminescence.
Calcium-dependent protein kinase 4 (Plasmodium falciparum (isolate 3D7)), sequence (Q8IBS5 whole entry, looked up): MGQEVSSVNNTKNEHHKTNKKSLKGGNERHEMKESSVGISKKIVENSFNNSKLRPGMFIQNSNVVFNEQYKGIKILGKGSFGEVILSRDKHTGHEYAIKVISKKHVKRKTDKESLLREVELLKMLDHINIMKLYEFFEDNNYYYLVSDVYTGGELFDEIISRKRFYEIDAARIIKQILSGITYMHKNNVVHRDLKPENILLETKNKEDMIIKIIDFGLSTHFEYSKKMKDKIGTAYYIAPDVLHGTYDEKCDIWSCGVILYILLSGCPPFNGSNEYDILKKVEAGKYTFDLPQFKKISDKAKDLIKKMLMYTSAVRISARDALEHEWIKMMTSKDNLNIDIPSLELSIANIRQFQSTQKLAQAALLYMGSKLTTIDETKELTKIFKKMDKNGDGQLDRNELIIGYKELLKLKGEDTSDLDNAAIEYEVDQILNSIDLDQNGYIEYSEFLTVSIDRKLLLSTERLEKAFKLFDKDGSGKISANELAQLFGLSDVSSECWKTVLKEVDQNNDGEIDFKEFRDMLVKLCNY

L-lactate dehydrogenase (Plasmodium falciparum (isolate CDC / Honduras)), sequence (Q27743 whole entry, looked up): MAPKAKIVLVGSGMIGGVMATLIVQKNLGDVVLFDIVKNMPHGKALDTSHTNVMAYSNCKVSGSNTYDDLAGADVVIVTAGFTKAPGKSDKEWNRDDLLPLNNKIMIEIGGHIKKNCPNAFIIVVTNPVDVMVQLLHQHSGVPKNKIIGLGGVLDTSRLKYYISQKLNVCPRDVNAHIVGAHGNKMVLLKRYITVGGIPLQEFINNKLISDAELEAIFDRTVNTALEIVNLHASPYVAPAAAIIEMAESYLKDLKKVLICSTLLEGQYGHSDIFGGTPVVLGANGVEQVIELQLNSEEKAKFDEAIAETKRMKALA
Plasmodium falciparum protein kinase 6 (PK6, PF3D7_1337100), sequence (Q8IDW1 1-305): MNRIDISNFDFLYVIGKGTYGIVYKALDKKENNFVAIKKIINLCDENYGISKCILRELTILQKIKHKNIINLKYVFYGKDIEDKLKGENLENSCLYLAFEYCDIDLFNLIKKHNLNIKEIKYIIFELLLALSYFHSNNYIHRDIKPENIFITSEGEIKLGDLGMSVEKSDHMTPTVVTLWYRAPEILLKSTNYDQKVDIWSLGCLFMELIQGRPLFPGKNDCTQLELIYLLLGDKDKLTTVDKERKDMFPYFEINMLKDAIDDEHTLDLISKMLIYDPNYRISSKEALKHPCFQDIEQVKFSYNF
Protein kinase 7 (PK7), Plasmodium falciparum 3D7 (PF3D7_0213400), sequence (Q7YTF7 1-343): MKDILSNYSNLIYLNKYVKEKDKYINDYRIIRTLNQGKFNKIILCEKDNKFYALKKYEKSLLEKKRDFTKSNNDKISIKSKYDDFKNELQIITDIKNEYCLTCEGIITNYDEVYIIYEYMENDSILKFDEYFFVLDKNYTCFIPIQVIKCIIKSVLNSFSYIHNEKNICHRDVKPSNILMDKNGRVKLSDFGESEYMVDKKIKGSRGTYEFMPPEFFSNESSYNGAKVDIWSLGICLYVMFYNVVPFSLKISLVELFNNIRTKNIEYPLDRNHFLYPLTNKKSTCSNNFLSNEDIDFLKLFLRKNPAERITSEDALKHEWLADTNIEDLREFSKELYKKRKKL
Calcium-dependent protein kinase 1 (Plasmodium falciparum (isolate 3D7)), sequence (P62344 whole entry, looked up): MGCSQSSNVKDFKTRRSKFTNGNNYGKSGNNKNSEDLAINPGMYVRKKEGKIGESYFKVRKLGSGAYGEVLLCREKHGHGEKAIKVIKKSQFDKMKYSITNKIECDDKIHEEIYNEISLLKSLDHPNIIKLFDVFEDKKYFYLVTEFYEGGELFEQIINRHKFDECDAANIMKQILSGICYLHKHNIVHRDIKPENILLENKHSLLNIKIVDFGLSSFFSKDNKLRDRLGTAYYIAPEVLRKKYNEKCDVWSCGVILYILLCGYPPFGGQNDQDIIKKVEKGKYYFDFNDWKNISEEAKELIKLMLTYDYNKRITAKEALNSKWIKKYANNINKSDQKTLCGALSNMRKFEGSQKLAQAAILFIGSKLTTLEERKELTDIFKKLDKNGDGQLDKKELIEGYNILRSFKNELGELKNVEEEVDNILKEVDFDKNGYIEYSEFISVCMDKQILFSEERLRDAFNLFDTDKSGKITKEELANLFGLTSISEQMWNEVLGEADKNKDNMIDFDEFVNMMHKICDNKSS

Take `CCC(CCON1C(N)=NC(N)=NC1(C)C)c1ccc(Cl)c(Cl)c1` (configuration not stated): the figures for the growth inhibition in test [1] and in test [4] were 98% (active) and 94% (active), respectively. For the same molecule, the inhibition is 68% (active) in test [2] and -7% in test [3]. Besides, the outcome in test [5], in test [6], in test [7] and in test [8] was inactive.

For `COc1ccc(NC(=O)[C@H](CC(C)C)Nc2cc(C)nc(NCCOc3ccccc3)n2)cc1`, the growth inhibition in test [1] is 65% (active); in test [4], 100% (active). Also, the values for the inhibition in test [2] and in test [3] were -1% and 4%, respectively. Besides, the outcome in test [5], in test [6], in test [7] and in test [8] was inactive.

Turning to `COc1cc(Nc2ccnc3cc(-c4ccccn4)ccc23)cc(OC)c1OC`, the growth inhibition was 0% in test [1] and 91% (active) in test [4]. Further, the inhibition is -9% in test [2] and -1% in test [3]. Also, the outcome in test [5], in test [6], in test [7] and in test [8] was inactive.

Regarding `CN1CCN(CCc2ccc(N=Cc3c(=O)[nH]c4ccc5[nH]cccc5c34)cc2)CC1`, the growth inhibition in test [1] is 98% (active); in test [4], 102% (active). Also, the inhibition was 51% (active) in test [2] and 6% in test [3]. Besides, the outcome in test [5], in test [6], in test [7] and in test [8] was inactive.

As for `CCCCN(Cc1cnccc1-c1ccc(Br)cc1)c1ccc(C(O)(C(F)(F)F)C(F)(F)F)cc1`, the values for the growth inhibition in test [1] and in test [4] were 45% and 87% (active), respectively. The figures for the inhibition in test [2] and in test [3] were 10% and 6%, respectively. Besides, the result in test [5], in test [6], in test [7] and in test [8] was inactive.

In the case of `CN1CCC(NCc2cccc(-c3ccc(S(=O)(=O)NCCc4ccccn4)cc3)c2)CC1`, the growth inhibition in test [1] was 1%; in test [4], 95% (active). Besides, the values for the inhibition in test [2] and in test [3] were 10% and -1%, respectively. Also, the outcome in test [5], in test [6], in test [7] and in test [8] was inactive.

Regarding `Cc1cc(NC(=O)c2cccs2)ccc1OC1CCN(Cc2ccccc2)C1` (configuration not stated), the growth inhibition in test [1] was 87% (active); in test [4] it was 84% (active). In addition, the inhibition in test [2] was 7%; in test [3], -1%. In addition, the result in test [5], in test [6], in test [7] and in test [8] was inactive.

For the molecule `CC1(C)N=C(N)N=C(N)N1OCCCNC(=O)c1ccc([N+](=O)[O-])cc1`, the results for the growth inhibition in test [1] and in test [4] were 97% (active) and 92% (active), respectively. In addition, the figures for the inhibition in test [2] and in test [3] were 57% (active) and 2%, respectively. For the same molecule, the outcome in test [5], in test [6], in test [7] and in test [8] was inactive.

Turning to `COc1ccc(Nc2nccc(N3CCC(NC(=O)Nc4cccc(C(C)=O)c4)C3)n2)cc1` (configuration not stated), the growth inhibition is 79% (active) in test [1] and 98% (active) in test [4]. Further, the inhibition in test [2] was 29%; in test [3] it was -11%. Further, the outcome in test [5], in test [6], in test [7] and in test [8] was inactive.

Take `COCCN1CCN(Cc2cccc(-c3ccc(-c4nc5ccccc5[nH]4)cc3)c2)CC1`: the values for the growth inhibition in test [1] and in test [4] were 50% (active) and 100% (active), respectively. Moreover, the inhibition in test [2] was 9%; in test [3], 1%. For the same molecule, the outcome in test [5], in test [6], in test [7] and in test [8] was inactive.

With `CC=Cc1cc(Cc2cnc(N)nc2N)cc(CCC)c1OC`, the growth inhibition is 1% in test [1] and 97% (active) in test [4]. The inhibition in test [2] is 16%; in test [3] it was 5%. In addition, the outcome in test [5], in test [6], in test [7] and in test [8] was inactive.

As for `CCCCNc1cc(C)nc(NCc2ccccc2)n1`, the growth inhibition in test [1] was 37%; in test [4], 97% (active). The figures for the inhibition in test [2] and in test [3] were 23% and 3%, respectively. Further, the outcome in test [5], in test [6], in test [7] and in test [8] was inactive.

Turning to `COCC(=O)N(Cc1ccccc1-c1cccc(CNCc2ccc3c(c2)OCO3)c1)C1CCN(Cc2ccccc2)CC1`, the growth inhibition in test [1] was 72% (active); in test [4], 94% (active). The inhibition in test [2] was 33%; in test [3], -1%. Besides, the outcome in test [5], in test [6], in test [7] and in test [8] was inactive.

As to `NC(N)=NN=CC(=O)Nc1cccc(C(F)(F)F)c1`, the growth inhibition is 25% in test [1] and 99% (active) in test [4]. In addition, the inhibition in test [2] was 21%; in test [3], 1%. The result in test [5], in test [6], in test [7] and in test [8] was inactive.

Turning to `Cn1cncc1-c1ccc2ncnc(Nc3ccc4c(cnn4Cc4ccccc4)c3)c2c1`, the growth inhibition is 99% (active) in test [1] and 100% (active) in test [4]. Also, the inhibition in test [2] was 1%; in test [3], -3%. Further, the outcome in test [5], in test [6], in test [7] and in test [8] was inactive.

As to `CN(C)C(=O)c1cccc(COc2ccc(N3C(N)=NC(N)=NC3(C)C)cc2Cl)c1`, in test [3], the inhibition was 1%. Also, the outcome in test [5], in test [6], in test [7] and in test [8] was inactive.

For `CCCN1CCN(CCCNC(=O)c2cc3c(Cl)nc4ccc(C)cc4c3s2)CC1`, the figures for the growth inhibition in test [1] and in test [4] were 27% and 97% (active), respectively. The inhibition is 18% in test [2] and 0% in test [3]. Further, the result in test [5], in test [6], in test [7] and in test [8] was inactive.

In the case of `NC(N)=NN=CC(=O)Nc1ccc(Cl)c(Cl)c1`, the growth inhibition was 0% in test [1] and 97% (active) in test [4]. In addition, the inhibition in test [2] is -14%; in test [3] it was 0%. Besides, the outcome in test [5], in test [6], in test [7] and in test [8] was inactive.

Take `COc1ccc(-c2ccc(NC(=O)c3ccc(C#N)cc3)cc2)cc1CN1CCCN(C)CC1`: the growth inhibition is 75% (active) in test [1] and 99% (active) in test [4]. The results for the inhibition in test [2] and in test [3] were 27% and -3%, respectively. For the same molecule, the outcome in test [5], in test [6], in test [7] and in test [8] was inactive.

As to `Cn1cncc1CCN(Cc1ccc(-c2ccc(C(F)(F)F)cc2)cc1)C(=O)Cn1c(CCc2cccc(F)c2F)cc(=O)c2cccnc21`, the values for the growth inhibition in test [1] and in test [4] were 97% (active) and 100% (active), respectively. For the same molecule, the values for the inhibition in test [2] and in test [3] were 44% and -2%, respectively. The result in test [5], in test [6], in test [7] and in test [8] was inactive.

Take `CCn1c(Sc2ccc([N+](=O)[O-])c(C#N)c2)nnc1-c1ccc(Cl)cc1`: the figures for the growth inhibition in test [1] and in test [4] were 7% and 93% (active), respectively. For the same molecule, the inhibition in test [2] was 2%; in test [3] it was -2%. Besides, the result in test [5], in test [6], in test [7] and in test [8] was inactive.

Regarding `O=C(/C=C/c1ccc(Cl)c(Cl)c1)NCCCCCN1CCC(NC(=O)Nc2cccc(Cl)c2Cl)CC1`, the growth inhibition is 35% in test [1] and 104% (active) in test [4]. The inhibition in test [2] is 99% (active); in test [3] it was -5%. Moreover, the result in test [5], in test [6], in test [7] and in test [8] was inactive.

Consider `CN(CCc1ccccn1)Cc1ccc(-c2ccc(-c3nc4ccccc4[nH]3)s2)cc1`, for which the growth inhibition in test [1] was 48%; in test [4] it was 100% (active). The inhibition in test [2] is 29%; in test [3], 6%. Moreover, the result in test [5], in test [6], in test [7] and in test [8] was inactive.

Regarding `COc1ccccc1N1CCN(CCCCNC(=O)c2ccc(NC(=O)c3ccc(OC(F)(F)F)cc3)cc2)CC1`, the growth inhibition in test [1] was 39%; in test [4] it was 100% (active). Further, the inhibition in test [2] was 29%; in test [3], -6%. In addition, the outcome in test [5], in test [6], in test [7] and in test [8] was inactive.

On to `CCN(CC)CCNc1ccnc2[nH]c3ccc([N+](=O)[O-])cc3c12`, for which the growth inhibition in test [1] is 76% (active); in test [4] it was 100% (active). Further, the inhibition is 6% in test [2] and -4% in test [3]. The result in test [5], in test [6], in test [7] and in test [8] was inactive.

`Fc1ccc2cc(C=Cc3ccncc3)[nH]c2c1`: the growth inhibition is 89% (active) in test [1] and 100% (active) in test [4]. Besides, the results for the inhibition in test [2] and in test [3] were -10% and 0%, respectively. Also, the outcome in test [5], in test [6], in test [7] and in test [8] was inactive.

As to `COc1ccc2c(c1)CC(C)(C)NC2CCCCCCCCC1NC(C)(C)Cc2cc(OC)ccc21` (configuration not stated), the values for the growth inhibition in test [1] and in test [4] were 62% (active) and 98% (active), respectively. In addition, the inhibition in test [2] was 42%; in test [3], 0%. Moreover, the result in test [5], in test [6], in test [7] and in test [8] was inactive.

For the molecule `COc1ccc2cc(-c3nc(-c4c(Cl)cccc4Cl)[nH]c3-c3ccnc(NCCCN4CCN(C)CC4)c3)ccc2c1`, the growth inhibition is 80% (active) in test [1] and 98% (active) in test [4]. Also, the inhibition in test [2] was 10%; in test [3], -5%. Besides, the result in test [5], in test [6], in test [7] and in test [8] was inactive.

As to `CCCC(=O)NC(c1cccs1)c1cc(Cl)c2cccnc2c1O` (configuration not stated), the growth inhibition is 61% (active) in test [1] and 87% (active) in test [4]. The inhibition in test [2] is 51% (active); in test [3] it was -4%. For the same molecule, the result in test [5], in test [6], in test [7] and in test [8] was inactive.

With `CCC(Cc1cnc2nc(N)nc(N)c2n1)c1ccc(C(=O)O)cc1` (configuration not stated), the growth inhibition in test [1] is -2%; in test [4] it was 93% (active). In addition, the inhibition is 15% in test [2] and -2% in test [3]. The outcome in test [5], in test [6], in test [7] and in test [8] was inactive.

In general, inhibition refers to the drop in the measured response relative to a control, in per cent.
